# Records with an inconclusive call do not appear. Where a call stands in place of a potency, no number is given. A number with no mark means an inactive call. The source made the active and inactive calls. Unless noted, calls follow the shape of the full dose curve.
# Tests used:
# [1] = qHTS for Inhibitors of the Functional Ribonucleoprotein Complex (vRNP) of Lassa (LASV) Arenavirus: LASV Primary Screen - GLuc reporter signal (AID 1347082; calls by dose curve; tested in HEK293 reporter line; also: nearly all actives have a fitted effect of over 60% in size; as to activity change, negative = inhibition: series mostly up to about 57 µM)
# [2] = qHTS for Inhibitors of the Functional Ribonucleoprotein Complex (vRNP) of Lassa (LASV) Arenavirus: Viability assay - alamar blue signal for LASV Primary Screen (AID 1347083; calls by dose curve; tested in HEK293 reporter line; also: nearly all actives have a fitted effect of over 80% in size; as to activity change, negative = reduced viability: series mostly up to about 57 µM)
# [3] = qHTS for Inhibitors of the Functional Ribonucleoprotein Complex (vRNP) of Lymphocytic Choriomeningitis Arenaviruses (LCMV): Viability assay - alamar blue signal for LCMV Primary Screen (AID 1347085; calls by dose curve; tested in HEK293 reporter line; also: nearly all actives have a fitted effect of over 80% in size; as to activity change, negative = lower viability: series mostly up to about 57 µM)
# [4] = target: Nucleoprotein (Lymphocytic choriomeningitis virus (strain Armstrong)) (UniProt P09992); assay: qHTS for Inhibitors of the Functional Ribonucleoprotein Complex (vRNP) of Lymphocytic Choriomeningitis Arenaviruses (LCMV): LCMV Primary Screen - GLuc reporter signal (AID 1347086); also: nearly all actives have a fitted effect of over 70% in size; as to activity change, negative = inhibition: series mostly up to about 57 µM
# Nucleoprotein (Lymphocytic choriomeningitis virus (strain Armstrong)), sequence (P09992 whole entry, looked up): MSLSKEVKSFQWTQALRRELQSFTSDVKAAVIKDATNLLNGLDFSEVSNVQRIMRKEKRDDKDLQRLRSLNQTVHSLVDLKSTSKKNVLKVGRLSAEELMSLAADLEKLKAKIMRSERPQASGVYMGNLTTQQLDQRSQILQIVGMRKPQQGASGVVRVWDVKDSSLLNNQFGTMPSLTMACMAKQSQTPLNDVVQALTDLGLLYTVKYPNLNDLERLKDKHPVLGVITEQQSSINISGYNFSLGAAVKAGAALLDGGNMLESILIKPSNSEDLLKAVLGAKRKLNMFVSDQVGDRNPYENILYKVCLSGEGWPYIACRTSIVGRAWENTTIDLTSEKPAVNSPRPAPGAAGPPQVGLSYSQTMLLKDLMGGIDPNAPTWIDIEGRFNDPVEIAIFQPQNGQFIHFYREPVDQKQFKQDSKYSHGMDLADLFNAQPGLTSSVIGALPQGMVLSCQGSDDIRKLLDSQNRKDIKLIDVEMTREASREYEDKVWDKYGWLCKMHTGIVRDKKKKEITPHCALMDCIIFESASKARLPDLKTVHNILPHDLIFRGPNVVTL
# Potency is read from the fitted curve at half-maximal effect.
Structure (SMILES),Potency [1],Potency [2],Potency [3],Potency [4],"activity change, negative = inhibition [1]","activity change, negative = reduced viability [2]","activity change, negative = lower viability [3]","activity change, negative = inhibition [4]"
CCCCCCCCCCCCC,inactive,inactive,inactive,inactive,,,,
CC/C=C\CCOC(=O)c1ccccc1,inactive,inactive,inactive,inactive,,,,
OC1O[C@H](c2ccc3c(c2)OCO3)[C@H]2CO[C@H](c3ccc4c(c3)OCO4)[C@@H]12 (stereo not given in full),inactive,inactive,inactive,inactive,,,,
O=C(O)c1ccco1,inactive,inactive,inactive,inactive,,,,
COc1ccc(/C=C/C(=O)c2c(OC)cc(O)cc2OC)cc1,inactive,inactive,inactive,inactive,,,,
N#CC(=Cc1ccc(O)c(O)c1)C(=O)NCc1ccccc1,inactive,inactive,inactive,inactive,,,,
O=c1oc(-c2ccc(O)c(O)c2)cc2cc(O)cc(O)c12,inactive,inactive,inactive,inactive,,,,
C=CC[C@]12C=C(OC)C(=O)C=C1O[C@@H](c1ccc3c(c1)OCO3)[C@H]2C,inactive,inactive,inactive,inactive,,,,
OCCC(O)CO (stereo not given),inactive,inactive,inactive,inactive,,,,
C/C=C(/C)C(=O)OC1Cc2c(ccc3ccc(=O)oc23)OC1(C)C (stereo not given),inactive,inactive,inactive,inactive,,,,
CC(C)CC[C@@H](O)[C@](C)(O)C1CC[C@@]2(O)C3=CC(=O)[C@@H]4C[C@@H](O)[C@@H](O)C[C@]4(C)C3CC[C@]12C (stereo not given in full),inactive,inactive,inactive,inactive,,,,
CNC(=O)c1ccccc1Sc1ccc2c(C=Cc3ccccn3)n[nH]c2c1,inactive,17200 nM (active),inactive,inactive,,,,
COc1cc(O)c2c(=O)c3c(O[C@H]4O[C@@H](CO)[C@H](O)[C@@H](O)[C@@H]4O)ccc(O)c3oc2c1,inactive,inactive,inactive,inactive,,,,
CC(=O)OC[C@]1(OC(C)=O)C[C@@]23CC[C@H]4[C@@](C)(CCC[C@@]4(C)C(=O)O)[C@@H]2CC[C@@H]1C3,inactive,inactive,inactive,inactive,,,,
NC(=O)[C@H]1CCCN1C(=O)[C@H](Cc1cnc[nH]1)NC(=O)[C@@H]1CCC(=O)N1,,,,,10.2% [at 5.82 µM],6.52% [at 5.82 µM],-0.247% [at 5.82 µM],-2.24% [at 5.82 µM]
CCN1CCC(n2cc(CNc3cc(Cl)c4ncc(C#N)c(Nc5ccc(F)c(Cl)c5)c4c3)nn2)CC1,inactive,inactive,inactive,inactive,,,,
CC1CCC[C@H](O)CCCCCc2cc(O)cc(O)c2C(=O)O1 (stereo not given in full),inactive,inactive,inactive,inactive,,,,
CC(=O)OC[C@H]1O[C@@H](O[C@H]2C[C@]3(C)C(C[C@@H](O)C4C([C@]5(C)CC[C@@H](C(C)(C)O)O5)CC[C@]43C)[C@@]3(C)CC[C@H](O)C(C)(C)C23)[C@H](O[C@@H]2O[C@@H](C)[C@H](O)[C@@H](O)[C@H]2O)[C@@H](O)[C@@H]1O (stereo not given in full),inactive,inactive,inactive,inactive,,,,
CCCCCCCCCO,inactive,inactive,inactive,inactive,,,,
O=Cc1ccnc2ccccc12,inactive,inactive,inactive,inactive,,,,

Structure (SMILES),Potency [1],Potency [2],Potency [3],Potency [4],"activity change, negative = inhibition [1]","activity change, negative = reduced viability [2]","activity change, negative = lower viability [3]","activity change, negative = inhibition [4]"
COC(=O)c1c(C)cc(O)c(C)c1O,inactive,inactive,inactive,inactive,,,,
CC(=O)OC1C(OC(C)=O)C2C(C)CC3OC(=O)C(C)C3CC2(C)C1OC(C)=O (stereo not given),inactive,inactive,inactive,inactive,,,,
C/C(=C/CCC(C)[C@H]1CC[C@@]2(C)C3=C(CC[C@]12C)[C@@]1(C)CCC(=O)C(C)(C)[C@@H]1CC3)C(=O)O (stereo not given in full),inactive,inactive,inactive,inactive,,,,
O=C1CCCCCCCCCCCCCC1,inactive,inactive,inactive,inactive,,,,
COc1c(OC)c(O)c2c(=O)cc(-c3c(O)cccc3O)oc2c1OC,inactive,inactive,inactive,inactive,,,,
CC(C)=CCC[C@](C)(O)C1CC[C@]2(C)C1[C@H](O)CC1[C@@]3(C)CC[C@H](O[C@@H]4O[C@H](CO)[C@@H](O)[C@H](O)[C@H]4O[C@@H]4O[C@H](CO)[C@@H](O)[C@H](O)[C@H]4O)C(C)(C)C3CC[C@]12C (stereo not given in full),inactive,inactive,inactive,inactive,,,,
CC(=O)c1c(O)cccc1O,inactive,inactive,inactive,inactive,,,,
O=c1c(O)c(-c2ccc(O[C@@H]3O[C@H](CO)[C@@H](O)[C@H](O)[C@H]3O)c(O)c2)oc2cc(O)cc(O)c12,inactive,inactive,inactive,inactive,,,,
COc1cc(CCc2cc(NC(=O)c3ccc(N4C[C@@H](C)N[C@@H](C)C4)cc3)n[nH]2)cc(OC)c1,inactive,34300 nM (active),43200 nM (active),inactive,,,,
Cc1ncsc1CCO,inactive,inactive,inactive,inactive,,,,
C=C(C)C(O)CC/C(C)=C/Cc1c(O)ccc(C(=O)/C=C/c2ccc(O)cc2)c1O (stereo not given),inactive,inactive,inactive,inactive,,,,
FC(F)c1nc2ccccc2n1-c1nc(N2CCOCC2)nc(N2CCOCC2)n1,8630 nM (active),3060 nM (active),13700 nM (active),19300 nM (active),,,,
CS(=O)(=O)N1CCN(Cc2cc3nc(-c4cccc5[nH]ncc45)nc(N4CCOCC4)c3s2)CC1,1720 nM (active),968 nM (active),1220 nM (active),1370 nM (active),,,,
CC(C)(O)CC[C@H](OC(=O)c1ccccc1)[C@](C)(O)[C@H]1CC[C@@]2(O)C3=CC(=O)[C@@H]4C[C@@H](O)[C@H](O)C[C@]4(C)C3CC[C@]12C (stereo not given in full),inactive,inactive,inactive,inactive,,,,
O=c1[nH]c(=O)n([C@H]2C[C@@H](O)[C@@H](CO)O2)cc1I,inactive,inactive,inactive,inactive,,,,
CC=C(C)C(=O)OC1CCN2CC=C(COC(=O)C(O)(C(C)OC)C(C)(C)O)C12 (stereo not given),inactive,inactive,inactive,inactive,,,,
c1ccc(-c2ccncc2)cc1,inactive,inactive,inactive,inactive,,,,
CC1=CC[C@@]23C[C@@H]1C(C)(C)[C@@H]2CC[C@H]3C,inactive,inactive,inactive,inactive,,,,
COc1c2c(c(C)c3c1C(=O)OC3)O[C@@]1(C)CC[C@@]3(O)C(C)(C)OC(=O)CC[C@]3(C)[C@H]1C2,inactive,inactive,inactive,inactive,,,,
CCC1CCC(=O)O1 (stereo not given),inactive,inactive,inactive,inactive,,,,

Structure (SMILES),Potency [1],Potency [2],Potency [3],Potency [4],"activity change, negative = inhibition [1]","activity change, negative = reduced viability [2]","activity change, negative = lower viability [3]","activity change, negative = inhibition [4]"
COc1ccc(CC2c3cc(OC)c(OC)cc3CCN2C)cc1O (stereo not given),inactive,inactive,inactive,inactive,,,,
COc1n[nH]c2nncnc12,inactive,inactive,inactive,inactive,,,,
CC(C)(O)c1cc2nc(-c3cnc(N)nc3)nc(N3CCOCC3)c2s1,385 nM (active),193 nM (active),769 nM (active),611 nM (active),,,,
CC(C)=CCCC(C)CCOC=O (stereo not given),inactive,inactive,inactive,inactive,,,,
COc1ccc([C@H]2Cc3cccc(O)c3C(=O)O2)cc1O,inactive,inactive,inactive,inactive,,,,
O=C(O)C=Cc1ccc(Cn2ccnc2)cc1,inactive,inactive,inactive,inactive,,,,
O=Cc1cc2ccccc2o1,inactive,inactive,inactive,inactive,,,,
OCC(O)C(O)C(O)CO (stereo not given),inactive,inactive,inactive,inactive,,,,
O=C1C=C(O)c2cccc(O)c2C1=O,inactive,inactive,inactive,inactive,,,,
CC1(C)C=C2[C@H]3CC[C@@H]4[C@@]5(C)CCC(=O)C(C)(C)[C@@H]5CC[C@@]4(C)[C@]3(C)CC[C@@]2(C(=O)O)CC1,inactive,inactive,inactive,inactive,,,,
C=C1CC[C@H](O)C/C1=C/C=C1\CCC[C@]2(C)[C@@H]([C@H](C)CCC(O)C(C)(C)O)CC[C@@H]12 (stereo not given in full),inactive,inactive,inactive,inactive,,,,
CC1=CC(=O)[C@H]2C[C@@H]1C2(C)C,inactive,inactive,inactive,inactive,,,,
c1ccc2cnccc2c1,inactive,inactive,inactive,inactive,,,,
COc1c2n(C)ccc3c-2n(c(=O)c1=O)c1ccccc31,inactive,inactive,inactive,inactive,,,,
Cc1cc(CS(=O)(=O)c2ccccc2)cc(OCc2ccc(CN3CCC[C@H]3CO)cc2)c1,inactive,inactive,inactive,inactive,,,,
C/C=C/C=C/CO,inactive,inactive,inactive,inactive,,,,
CCCCCCC[C@@H](C/C=C/CCC(=O)O)OC,inactive,inactive,inactive,inactive,,,,
Cc1ccc(C(C)C)cc1O,inactive,inactive,inactive,inactive,,,,
COc1ccc(C(C)=O)cc1,inactive,inactive,inactive,inactive,,,,
CCCCCCOC(=O)CCCCC,inactive,inactive,inactive,inactive,,,,

# — PubChem BioAssay (NCATS)
